Only some compounds are listed: those with a hit (about 21% of all), similar ones and a draw of the others.
TDP1 cell CPT = DT40-hTDP1 cell growth loss with CPT; chicken DT40 Tdp1-/-;hTDP1 cells + 20 nM CPT, ATP luminescence, 48 h; Potency, µM (highest dose often 46.2 µM), for the others: top-dose activity change, negative = growth inhibition, usual class: inhibitors; 420,000 tested, 12% active; AID 686979; also: potency is read from the fitted curve at half-maximal effect; nearly all actives have a fitted effect of over 55% in size
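Chicken DT40 Tdp1-/- cells stably complemented with human TDP1 were seeded at 400 cells/well in medium containing 20 nM camptothecin, exposed to pin-transferred compounds, and grown at 37 °C for at least 48 hr. Viability was read as ATP luminescence.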
RORg inh = inhibitors of mouse ROR gamma transcriptional activity | Drosophila S2 Gal4-RORgamma UAS-luciferase reporter, 20 h | AID 2551 | Potency, µM (doses to about 53.6 µM), for inactives: at the top dose activity change, negative = inhibition, actives largely listed as inhibitors | 310,000 tested, 5.4% active; also: potency is read from the fitted curve at half-maximal effect; nearly all actives have a fitted effect of over 60% in size
Target sequence (P51450 whole entry, looked up, the tested form may be a part): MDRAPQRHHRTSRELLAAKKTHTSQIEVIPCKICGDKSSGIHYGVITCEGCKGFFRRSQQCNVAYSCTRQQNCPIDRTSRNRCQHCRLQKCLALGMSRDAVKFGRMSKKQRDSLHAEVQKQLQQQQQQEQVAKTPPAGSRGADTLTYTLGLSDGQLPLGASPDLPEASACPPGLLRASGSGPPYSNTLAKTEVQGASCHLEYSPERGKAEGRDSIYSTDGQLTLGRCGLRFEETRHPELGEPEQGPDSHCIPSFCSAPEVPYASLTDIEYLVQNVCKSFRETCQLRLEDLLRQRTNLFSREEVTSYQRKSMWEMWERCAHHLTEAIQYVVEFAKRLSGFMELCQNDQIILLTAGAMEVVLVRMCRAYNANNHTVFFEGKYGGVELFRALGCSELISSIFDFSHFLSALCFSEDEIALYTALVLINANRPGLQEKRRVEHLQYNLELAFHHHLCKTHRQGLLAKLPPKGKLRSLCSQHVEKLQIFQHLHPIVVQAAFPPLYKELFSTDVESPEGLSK
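A Gal4/UAS one-hybrid system in insect cells: metallothionein-promoter Gal4–ROR gamma fusion plus Photinus luciferase reporter. Copper sulfate 700 uM final, 20 hr ambient incubation, luminescent detection after 10 min with reagent.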
ELG1 repair inh = blocks ELG1-dependent DNA repair in HEK293T cells; HEK293T ELG1-luciferase reporter, luminescence, 16 h; DNA damage induced by 5-fluorouridine; AID 504467; Potency, µM (series often up to 46.1 µM), for inactives: at the highest dose activity change, negative = inhibition, actives largely listed as inhibitors; 330,000 tested, 2.3% active; also: potency is read from the fitted curve at half-maximal effect; nearly all actives have a fitted effect of over 55% in size
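Reporter activity after DNA damage by 5-fluorouridine is monitored. Compound-treated cells incubate 16 hr at 37 °C, then ONE-Glo is added for 30 min before luminescence reading.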
IL1B secr inh = inflammasome signaling inhibition, IL-1 beta readout | activity change, % at 57.5 µM | AID 743279 | THP-1 LPS/ATP IL-1B secretion, AlphaLISA, 16 h; active compounds read low | 360,000 tested, 4.7% active; in the data active = activity change below about -50%; inconclusive = mostly about -30% to -49%
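THP-1 cells pretreated 1 hr with compounds (up to 57.5 uM final), then stimulated with LPS (250 ng/mL final) plus ATP (1.25 mM final); secreted IL-1B measured by AlphaLISA after 16 hr, decreased signal indicating inhibition.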
DT40 TDP1 no CPT = qHTS for Inhibitors of human tyrosyl-DNA phosphodiesterase 1 (TDP1): qHTS in cells in absence of CPT. Potency, µM (titrated, usually from 46.2 µM), for inactives: top-dose activity change, negative = growth inhibition, most hits filed as inhibitors. AID 686978, 2013. DT40 Tdp1-/- hTDP1 cells, no CPT, ATP luminescence, 48 h. 420,000 tested, 15% active; also: potency is read from the fitted curve at half-maximal effect; nearly all actives have a fitted effect of over 55% in size
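Readout: luminescence from CellTiter-Glo after 30 min in the dark at RT. Cells: DT40 Tdp1-/- with stable hTDP1, 400/well. Exposure: compounds alone, ≥48 hr, 37 °C.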
VP16 counter = inhibits Gal4-VP16 luciferase reporter, ROR gamma counter-screen; Potency, µM (top dose mostly 53.6 µM), for inactives: at the highest dose activity, negative = inhibition, most hits filed as inhibitors; AID 2546; 310,000 tested, 3.5% active; Drosophila S2 Gal4-VP16 UAS-luciferase, luminescence, 20 h;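 also: Gal4-VP16 expression switched on by copper sulfate through the metallothionein promoter; potency is read from the fitted curve at half-maximal effect; nearly all actives have a fitted effect of over 50% in size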
Numbers without * were called inactive; [ ] = another dose, or the depositor's remark. Unless noted, calls follow the shape of the dose curve; as a rule, active = well fitted curve in the direction sought with a large enough effect; inconclusive = small, poorly fitted or top-dose-only effect, or another doubt; inactive = no such curve, though single readings can be large; an effect the other way counts as inactive or inconclusive. % is scaled to controls: 0 for no effect and ±100 for the full control effect.

Screening CCN(CC)S(=O)(=O)c1cccc(N=Nc2sc(N)nc2C)c1 returned TDP1 cell CPT inconclusive, RORg inh -12%, ELG1 repair inh 12%, IL1B secr inh 0, DT40 TDP1 no CPT -29% and VP16 counter -4%.
Cc1nn(C(C)C)c(C)c1CN1CCC(C(=O)Nc2cccc(-c3cccc(F)c3)c2)CC1 was read as TDP1 cell CPT 23µM*, RORg inh inconclusive, ELG1 repair inh -9%, IL1B secr inh -52*, DT40 TDP1 no CPT inconclusive and VP16 counter -19%.
Screening COC(=O)[C@@H](Cc1ccccc1)NC(=O)/C=C/[C@H]1O[C@@H](n2cnc3c(NC(=O)c4ccccc4)ncnc32)[C@H](O)[C@@H]1O returned TDP1 cell CPT 4%, IL1B secr inh -19 and DT40 TDP1 no CPT -6%.
Cc1nc(Nc2ccccc2)sc1C(=O)Nc1ccccc1 was read as TDP1 cell CPT 21µM*, RORg inh inconclusive, ELG1 repair inh inconclusive, IL1B secr inh -65*, DT40 TDP1 no CPT inconclusive and VP16 counter 9%.
COc1cccc(-c2nn(-c3ccccc3)cc2CN(C)C(C)c2ccncn2)c1 (stereo not drawn) was read as TDP1 cell CPT -21%, RORg inh inconclusive, ELG1 repair inh inconclusive, IL1B secr inh -20, DT40 TDP1 no CPT inconclusive and VP16 counter -20%.
For CCc1ccc(CN(Cc2ccco2)c2cnc(S(C)(=O)=O)nc2C(=O)Nc2cccc(C)c2)cc1 the results were TDP1 cell CPT 13µM* and DT40 TDP1 no CPT 21µM*.
For Cc1ccc(CCNC(=O)c2ccc(CS(=O)(=O)Cc3ccccc3F)o2)cc1 the results were TDP1 cell CPT inconclusive, RORg inh inconclusive, ELG1 repair inh inconclusive, IL1B secr inh -8, DT40 TDP1 no CPT 16µM* and VP16 counter 2%.
Screening Cc1nn(-c2ccc(Cl)cc2)c2nc(-c3cccnc3)cc(C(F)(F)F)c12 returned TDP1 cell CPT 15% and DT40 TDP1 no CPT 4%.
For COc1ccc(C)cc1NC(=O)CCNC(=O)Cn1cnc2ccccc2c1=O the results were TDP1 cell CPT 1%, RORg inh 0%, ELG1 repair inh -10%, IL1B secr inh 2, DT40 TDP1 no CPT 0% and VP16 counter -1%.
For COC(=O)c1cnn(-c2ccccc2)c1/C=N/NC(=S)Nc1ccccc1 the results were TDP1 cell CPT inconclusive, RORg inh 0.89µM*, ELG1 repair inh 21µM*, IL1B secr inh 91, DT40 TDP1 no CPT 21µM* and VP16 counter 3.5µM*.
For CCOC(=O)c1c(S(=O)(=O)N2CCC(C(=O)N3CCN(c4ccccc4F)CC3)CC2)c(C)n(C)c1C the results were TDP1 cell CPT inconclusive and DT40 TDP1 no CPT -25%.
For COc1cccc(NC(=O)CCc2nc(-c3cc(OC)c(OC)c(OC)c3)no2)c1 the results were TDP1 cell CPT 18µM* and DT40 TDP1 no CPT 16µM*.
For Cc1cc(C)c(Cn2c(=O)n(Cc3ccccc3)c(=O)c3c(C)c(C)sc32)c(C)c1 the results were TDP1 cell CPT -19% and DT40 TDP1 no CPT -9%.
CCn1c(SCC(=O)Nc2ccc(C)c(C)c2)nnc1-c1nonc1NC(C)=O was read as TDP1 cell CPT inconclusive and DT40 TDP1 no CPT -25%.
CC(C)(C)NC(=O)C(C1CC1)n1c(-c2ccccc2)nc2ccccc21 (stereo not drawn) was read as TDP1 cell CPT 10µM*, IL1B secr inh 17 and DT40 TDP1 no CPT 8.2µM*.
Screening O=C(NC1CCC(CC2CCC(NC(=O)C(Cl)Cl)CC2)CC1)C(Cl)Cl (stereo not drawn) returned TDP1 cell CPT 0%, RORg inh -32%[1.91 µM], ELG1 repair inh -1%, IL1B secr inh -14, DT40 TDP1 no CPT -44% and VP16 counter 3%.
For O=C(CSc1nc2ccccc2c(=O)[nH]1)c1ccccc1 the results were TDP1 cell CPT 21µM*, RORg inh -7%, ELG1 repair inh inconclusive, IL1B secr inh 3, DT40 TDP1 no CPT 29µM* and VP16 counter 4%.
For Cc1ccc(NS(=O)(=O)c2cccc3nsnc23)cc1C the results were TDP1 cell CPT 0%, RORg inh 33%, ELG1 repair inh 0%, IL1B secr inh -15, DT40 TDP1 no CPT -26% and VP16 counter 11%.
For CCC(=O)N1CCC1(C)C(=O)Nc1cnc2ccccc2c1 (stereo not drawn) the results were TDP1 cell CPT -9%, IL1B secr inh 3 and DT40 TDP1 no CPT -19%.
COc1cc(Cl)c(C)cc1NC(=O)c1ccc2c(Cl)c3c(nc2c1)CCC3 was read as TDP1 cell CPT 1% and DT40 TDP1 no CPT 1%.
`COc1cc(CNc2ncnc3c2[nH]c2ccc(C)cc23)cc(OC)c1` gave TDP1 cell CPT inconclusive, RORg inh inconclusive, ELG1 repair inh 21µM*, IL1B secr inh inconclusive, DT40 TDP1 no CPT 21µM* and VP16 counter -10%.
For CCOC(=O)C1CCN(C(=O)c2cccc(N3C(=O)NC4CC3(C)Oc3ccc(C)cc34)c2)CC1 (stereo not drawn) the results were TDP1 cell CPT inconclusive, RORg inh 0%, ELG1 repair inh -16%, IL1B secr inh -14, DT40 TDP1 no CPT -3% and VP16 counter -3%.
CC(=O)c1ccc(S(=O)(=O)N2CCN(C(=O)c3cccc(S(=O)(=O)N4CC(C)OC(C)C4)c3)CC2)cc1 (stereo not drawn) was read as TDP1 cell CPT -26%, IL1B secr inh 40 and DT40 TDP1 no CPT -18%.
For Cc1ccc(-c2nc(-c3ccncc3)no2)cc1 the results were TDP1 cell CPT 0%, RORg inh 14µM*, ELG1 repair inh inconclusive, IL1B secr inh -3, DT40 TDP1 no CPT -20% and VP16 counter inconclusive.
CCCC(NC(=O)CCl)c1ccccc1 (stereo not drawn) was read as TDP1 cell CPT 13µM*, RORg inh -40%, ELG1 repair inh inconclusive, IL1B secr inh -92*, DT40 TDP1 no CPT 29µM* and VP16 counter -28%.
For O=C(Nc1ncc(Cc2ccccc2Cl)s1)c1ccc([N+](=O)[O-])cc1 the results were TDP1 cell CPT inconclusive, RORg inh 2µM*, ELG1 repair inh -38%, IL1B secr inh 22, DT40 TDP1 no CPT inconclusive and VP16 counter 2.8µM*.
Screening CC1CCN(S(=O)(=O)c2ccc3c(c2)oc(=O)n3CC(=O)N2c3ccccc3CC2C)CC1 (stereo not drawn) returned TDP1 cell CPT -36%, RORg inh -1%, ELG1 repair inh -4%, IL1B secr inh -22, DT40 TDP1 no CPT -24% and VP16 counter -4%.
CCOC(=O)N1CCN(C(=O)C(C)N(c2ccc(Oc3ccccc3)cc2)S(C)(=O)=O)CC1 (stereo not drawn) was read as TDP1 cell CPT inconclusive, RORg inh -9%[0.365 µM], ELG1 repair inh 6.5µM*, IL1B secr inh -30 and DT40 TDP1 no CPT 13µM*.
